PubChem BioAssay AID588342 (National Center for Advancing Translational Sciences (NCATS), 2011)
Among all 360,000 compounds or so, about 25,000 (6.9%) were called active. A call without a number means that no potency is given here. Roughly 9% stayed inconclusive and do not appear here. This excerpt belongs to a sample that is enriched for actives. Values without a mark were called inactive. Calls follow the shape of the dose curve; as a rule, active = well fitted inhibition curve with a large enough effect; inconclusive = small, poorly fitted or top-dose-only effect; inactive = flat fitted curve, though single readings scatter.

Biological target: Luciferin 4-monooxygenase (Photinus pyralis) (UniProt P08659)
Experiment: qHTS profiling assay for firefly luciferase inhibitor/activator using purifed enzyme and Km concentrations of substrates (counterscreen for miR-21 project); also: nearly all actives have a fitted effect of over 55% in size
Settings: purified FLuc, luminescence inhibition; series mostly up to 57.5 µM
Summary of the method: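 Purified P. pyralis luciferase (10nM final) with 10uM D-luciferin and 10uM ATP (Km levels) in 50mM Tris acetate pH 7.5, 10mM Mg acetate, 0.01% Tween-20, 0.05% BSA; qHTS 6-point titration, ~60 µM downward; luminescence read.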
Potency is read from the fitted curve at half-maximal effect.

Sequence of Luciferin 4-monooxygenase (Photinus pyralis) (P08659 whole entry, looked up): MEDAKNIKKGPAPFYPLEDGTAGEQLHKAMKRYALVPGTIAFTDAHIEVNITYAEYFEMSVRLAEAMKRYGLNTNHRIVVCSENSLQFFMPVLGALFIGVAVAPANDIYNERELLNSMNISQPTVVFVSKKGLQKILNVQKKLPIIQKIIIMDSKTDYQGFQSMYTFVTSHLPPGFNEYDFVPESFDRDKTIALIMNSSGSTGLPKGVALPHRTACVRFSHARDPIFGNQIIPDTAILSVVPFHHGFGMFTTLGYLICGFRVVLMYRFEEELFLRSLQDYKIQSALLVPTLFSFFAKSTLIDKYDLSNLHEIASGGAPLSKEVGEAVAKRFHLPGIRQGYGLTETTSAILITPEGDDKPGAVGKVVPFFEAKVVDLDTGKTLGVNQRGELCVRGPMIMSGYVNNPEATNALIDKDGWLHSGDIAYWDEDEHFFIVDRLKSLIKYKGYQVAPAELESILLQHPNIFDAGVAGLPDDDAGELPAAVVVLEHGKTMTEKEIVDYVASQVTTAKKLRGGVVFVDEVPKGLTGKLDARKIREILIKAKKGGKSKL

SMILES | Potency | activity change, negative = inhibition
Cc1ccc(C)c(N2CCN(c3ccc4cc(S(=O)(=O)N5CCC(C)CC5)ccc4n3)CC2)c1 | inactive | –
O=C(/C=C\NCC(=O)c1ccccc1)c1ccccc1 | 12 µM (active) | –
COc1cc(OC)c(C2C=C(C(=O)O)Nc3ncnn32)cc1OC (configuration not stated) | inactive | –
O=c1n(Cc2cccc(C(F)(F)F)c2)c2ccccc2c2nc(-c3ccccc3)nn12 | inactive | –
CCOc1ccccc1CNC(=O)C1CCCN(S(=O)(=O)c2ccc3c(ccn3C)c2)C1 (configuration not stated) | inactive | –
CC(=O)Nc1ccc(NC(=O)CSc2nnc3c4cc(Br)ccc4n(C)c3n2)cc1 | inactive | –
Cc1ccc(S(=O)(=O)N(C)C)cc1NC(=O)CN1c2cccc3cccc(c23)S1(=O)=O | inactive | –
COCCn1c(CCC(=O)Nc2cc(C)ccc2C)nc2cccnc21 | inactive | –
Cc1ccc(NC(=O)c2csc3c2CCCC3)cc1 | 4.26 µM (active) | –
Cc1cccc(NC(=O)Cn2c(=O)n(CCC(C)C)c(=O)c3cccnc32)c1 | inactive | –
Cn1ccc(NC(=O)Nc2ccc(Cl)cc2)n1 | 16.9 µM (active) | –
COC(=O)CC1=NN(c2ccccc2)C(=O)C1 | inactive | –
COc1ccccc1CN1CCC(CNC(=O)c2cnn(-c3cccc(Cl)c3)c2C2CCN(C(=O)OC(C)(C)C)CC2)CC1 | inactive | –
COc1ccc(C2CC(c3cccs3)=NN2c2ccccc2)cc1 (configuration not stated) | 21.3 µM (active) | –
Cc1ccc(C(=O)Nc2nnc(-c3ccncc3)s2)o1 | – | -0.508% [at 2.3 µM]
CC(=O)C[C@@H](O)CC(=O)[C@H]1OC(=O)CCCCCCc2ccccc21 | inactive | –
CCOC(=O)c1cnc(SCC(=O)NCc2ccco2)nc1N | inactive | –
O=C(NC(=S)NC1CCCCC1)c1ccc(Cl)cc1 | inactive | –
Cc1cc([N+](=O)[O-])ccc1NC(=O)C1CCCO1 (configuration not stated) | inactive | –
CCN1CCN(c2ncnc3c2cnn3-c2ccc(C)c(C)c2)CC1 | 9.53 µM (active) | –
COC(=O)c1cc(OC)c(OC)cc1NC(=O)CSc1ccc(C)cc1 | inactive | –
CC(CC(=O)Nc1ccccc1)n1ccnc1 (configuration not stated) | inactive | –
CCc1ccccc1NC(=O)N1CCN(C(=O)c2nsc3ccccc23)CC1 | inactive | –

SMILES | Potency | activity change, negative = inhibition
c1csc(-c2nnc(COc3ncnc4sccc34)o2)c1 | inactive | –
O=C(N/N=C/C=C/c1ccco1)c1cccs1 | 26.9 µM (active) | –
CSc1nc(=O)c2c(n1C)NC(=O)CC2c1ccccc1OC(C)C (configuration not stated) | inactive | –
COc1cc(C(=O)OC2CCOC2=O)c([N+](=O)[O-])cc1OC (configuration not stated) | inactive | –
COc1cc(Cl)c(NC(=O)C(NS(=O)(=O)c2cccs2)C(C)C)c(OC)c1 (configuration not stated) | inactive | –
COc1ccc(OCCCC(=O)Nc2cccc(S(=O)(=O)N3CCCCCC3)c2)cc1 | inactive | –
CCOc1ccc(N(CC)C(=O)c2noc3c2COc2ccc(C)cc2-3)cc1 | inactive | –
O=C(NCC1CCCO1)c1cc2c([nH]c3ccccc32)c(-c2ccc(F)cc2)n1 (configuration not stated) | inactive | –
Cc1ccc(OCC(=O)NCCCNC(=O)c2cccnc2)cc1C | inactive | –
COc1ccccc1N1CCN(/N=C\C(Br)=C\c2ccccc2)CC1 | 16.9 µM (active) | –
Cc1cc[n+](-c2[nH]c(=O)sc2/C=N/NC(=O)c2ccccc2[O-])cc1C | inactive | –
O=C(Nc1ccccc1C(=O)Nc1ccncc1)c1ccc([N+](=O)[O-])cc1 | 19 µM (active) | –
COc1ccccc1-c1sc2ccccc2c1-c1ccc(C(C)=O)cc1 | 15.1 µM (active) | –
CC(C)c1ccc(/C=C2\NC(=O)NC2=O)cc1 | 21.3 µM (active) | –
C/C=N/NC(=O)CCCC(=O)N/N=C/C | inactive | –
O=C(c1cccc([N+](=O)[O-])c1)N1CCN(Cc2ccccc2)CC1 | inactive | –
CC1CCN(CC(=O)c2c[nH]c3ccccc23)CC1 | inactive | –
CCOc1ccc(/C=N/NC(=O)C(C)Sc2ccccn2)cc1OCC (configuration not stated) | inactive | –
COc1ccc(CCNS(=O)(=O)c2cc(-c3cc(C)no3)ccc2C)cc1OC | inactive | –
CC(C)(C)n1nc2c(c1NC(=O)c1cc3ccccc3o1)CSC2 | inactive | –
CCOc1ccc(NC(=O)Nc2cc(C)ccc2OC)cc1 | 2.69 µM (active) | –
COc1cccc(CNC(=O)Cc2csc(Nc3nc(=S)[nH]c4ccccc34)n2)c1 | inactive | –
CCOc1ccc(NCCC(=O)c2ccc3c(c2)OCO3)cc1 | 21.3 µM (active) | –

SMILES | Potency | activity change, negative = inhibition
O=C(Nc1ccccc1)N1CCN(C2c3ccccc3-c3ccccc32)CC1 | inactive | –
CC(=O)C1=C(C)NC(=O)NC1c1cc(Br)ccc1OCC#N (configuration not stated) | inactive | –
COc1cccc(NC(=O)Cn2c(=O)cc(C)c3c(C)nn(-c4cccc(F)c4)c32)c1 | inactive | –
COc1ccc(C(=O)NC(=S)Nc2ccc(Cl)cn2)cc1OC | inactive | –
CCC(=O)N1c2ccccc2CC1C(=O)N1CCN(c2ccccc2)CC1 (configuration not stated) | inactive | –
Cc1ccc(Nc2c(-c3ccc(C)cc3)nc3cnccn23)cc1 | inactive | –
O=c1c2c(nc3nc[nH]n13)CCC2 | inactive | –
CCC(C)Sc1nnc(-c2c[nH]c3ccccc23)n1CCOC (configuration not stated) | inactive | –
COc1ccc(NC(=O)c2ccco2)cc1NC(=O)c1ccc(C#N)cc1F | inactive | –
O=C(CSc1nnc2c(n1)[nH]c1ccccc12)NC1CCCCC1 | inactive | –
CCNc1nc(SCCOc2ccccc2)nc(N(C)C)n1 | inactive | –
CN1CCN(C(=O)C(=O)c2cn(CC(=O)N3CCCC3)c3ccccc23)CC1 | inactive | –
Cc1c(CCNC(=O)c2ccc(C(F)(F)F)cc2)sc2nc(-c3ccc(F)cc3)nn12 | inactive | –
COc1ccc([C@H]2CC(=O)C=C(/C=C/c3ccccc3)C2)cc1 | inactive | –
Cc1cccc(OC(=O)c2sc3ncn(C)c(=O)c3c2C)c1 | 12 µM (active) | –
Cc1ccccc1NC(=O)Cn1cc(C(=O)c2cccs2)c2ccccc21 | inactive | –
COCCN(C(=O)CC1CCCCC1)c1c(N)n(CC(C)C)c(=O)[nH]c1=O | inactive | –
CC(C)(C)c1ccc(S(=O)(=O)N2CCN(C(=O)c3ccc4c(c3)C(=O)N(Cc3ccncc3)C4=O)CC2)cc1 | inactive | –
CCOc1ccc(OCC)c(NC(=O)CN(c2ccc(C)cc2)S(=O)(=O)c2c(C)n[nH]c2C)c1 | inactive | –
COc1ccc(S(=O)(=O)NCCSc2nnnn2-c2ccccc2)cc1 | inactive | –
CCc1ccc(NC(=O)C(=O)NNC(=O)c2cccs2)cc1 | 16.9 µM (active) | –
